Only some compounds are listed: those with a hit (about 1.2% of all), similar ones and a draw of the others.
RGS16-Gao: modulates binding between human RGS16 and Galphao; 0.38% of 220,000 active; bead-based flow cytometry RGS16-Galphao binding, fluorescence; actives lie on both sides; binding response (% of control), % at 10 µM;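 also: Galphao activated by GDP with aluminum fluoride before binding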
Target sequence (O15492 whole entry, looked up): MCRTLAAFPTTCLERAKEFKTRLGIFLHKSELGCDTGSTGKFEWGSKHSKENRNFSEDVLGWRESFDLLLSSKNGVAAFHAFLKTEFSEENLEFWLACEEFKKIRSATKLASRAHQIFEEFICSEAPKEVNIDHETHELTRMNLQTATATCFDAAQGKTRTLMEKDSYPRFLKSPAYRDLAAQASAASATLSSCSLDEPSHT
Target sequence (P09471 whole entry, looked up): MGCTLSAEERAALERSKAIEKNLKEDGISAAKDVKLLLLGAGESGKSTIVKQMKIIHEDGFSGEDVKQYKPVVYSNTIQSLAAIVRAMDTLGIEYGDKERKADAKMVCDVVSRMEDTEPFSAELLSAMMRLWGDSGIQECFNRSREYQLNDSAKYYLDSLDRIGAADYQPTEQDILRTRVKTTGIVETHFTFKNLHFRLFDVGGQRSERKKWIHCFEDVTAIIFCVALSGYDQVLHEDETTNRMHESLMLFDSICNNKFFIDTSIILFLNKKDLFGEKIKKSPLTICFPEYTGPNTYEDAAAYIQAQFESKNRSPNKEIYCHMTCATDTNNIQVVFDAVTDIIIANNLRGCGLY
GSH fluor: compound fluoresces at 488/530 nm on GSH beads; GSH beads flow cytometry, compound fluorescence 488/530 nm; hits give high values; fluorescence (KMESF) at 10 µM; 0.25% of 190,000 active; AID 1776; in the data active = fluorescence above about 89;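 also: glutathione beads carrying GST-tagged Bcl family fusion proteins plus one bare bead set; values are compound well signal with DMSO vehicle wells as background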
RGS8-Gao: modulates binding of RGS8 to human Galphao; response (percent of control binding), % at 10 µM; multiplexed bead flow cytometry; actives lie on both sides; 0.34% of 220,000 active; P09471; AID 1423; in the data active = response below about 60% or above about 140%; inactive = in between;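 also: Galphao activated as the GDP aluminium fluoride complex binding bead-coupled RGS8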
RGS7-Gao: human RGS7-Galphao interaction regulation; binding response (% of control), % at 10 µM; 0.35% of 220,000 active; AID 1439; Multiplexed bead flow cytometry, RGS7-Galphao binding; actives lie on both sides; P09471; in the data active = binding response below about 49% or above about 150%; inconclusive = no clear call, values can overlap the other calls; inactive = in between;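 also: fluorescent Galphao held in activated GDP-AlF4 state binding bead-coupled RGS7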
RGS4-Gao reg: human RGS4-Galphao interaction regulation; P09471; Multiplexed bead flow cytometry, RGS4-Galphao binding; actives lie on both sides; binding response (% of control), % at 10 µM; 0.33% of 220,000 active; in the data active = binding response below about 49% or above about 150%; inactive = in between;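 also: fluorescent Galphao activated with aluminum fluoride binding bead-coupled RGS4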
Avidin fluor: compound fluoresces at 488/530 nm on avidin beads. fluorescence (KMESF) at 10 µM. 0.38% of 220,000 active. AID 1775. compound fluorescence 488/530 nm, flow cytometry; hits give high values; in the data active = fluorescence above about 47
RGS4-Gao HTS: modulates binding between human RGS4 and Galphao. shares compounds with RGS16-Gao. multiplexed bead flow cytometry, RGS–Galpha-o binding. RGS4–Galpha-o binding response, % at 10 µM. 99% of 1,600 active. AID 1504;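 also: fluorescently labeled Galpha-o bound to GDP with aluminium fluoride binding biotinylated RGS beads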
Avidin counter: interferes with biotinylated probe binding to avidin beads; shares compounds with RGS16-Gao; streptavidin beads, fluorescein-biotin binding, flow cytometry; inhibition, % at 10 µM; 1,700 tested, under 10 active;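 active = inhibition above 50%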;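 also: median green fluorescence of gated singlet beads compared with DMSO control wells; 0% = DMSO wells and 100% = complete loss of bead fluorescence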
RGS8-Gao confirm: confirmation of regulators of human RGS8-Galphao interaction; AID 1836; bead-based flow cytometry RGS8-Galphao binding, fluorescence; actives lie on both sides; binding response (% of control), % at 10 µM; shares compounds with RGS16-Gao; 3% of 1,700 active; in the data active = binding response below about 72% or above about 130%; inactive = in between;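 also: Galphao activated as GDP AlF4 complex before binding bead RGS8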
RGS7-Gao single: confirmation of regulators of human RGS7-Galphao interaction. shares compounds with RGS16-Gao. bead-based flow cytometry RGS7-Galphao binding; actives lie on both sides. response (percent of control binding), % at 10 µM. 7.8% of 1,700 active; in the data active = response below about 75% or above about 130%; inactive = in between;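 also: fluorescent Galphao activated with GDP and aluminum fluoride binding bead-coupled RGS7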
RGS16-Gao conf: confirmation of regulators of human RGS16-Galphao interaction; shares compounds with RGS16-Gao; bead-based flow cytometry, RGS16-Galphao binding; actives lie on both sides; response (% of control binding), % at 10 µM; 4% of 1,700 active; AID 1838; in the data active = response below about 74% or above about 130%; inactive = in between;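 also: Galphao activated as the GDP aluminium fluoride complex binding bead-coupled RGS16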
RGS4-Gao confirm: RGS4-Galphao interaction regulation, single point confirmation. 4% of 1,700 active. shares compounds with RGS16-Gao. binding response (% of control), % at 10 µM. RGS4-Galphao binding, multiplexed bead flow cytometry; actives lie on both sides; in the data active = binding response below about 74% or above about 130%; inactive = in between
RGS19-Gao single: RGS19-Galphao interaction regulation, single point confirmation | response (percent of control binding), % at 10 µM | AID 1841 | bead-based flow cytometry RGS19-Galphao binding; actives lie on both sides | shares compounds with RGS16-Gao | 5% of 1,700 active; in the data active = response below about 50% or above about 160%; inactive = in between;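 also: 100% = no compound control and 0% = blank background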
* = called active by the depositor; ? = inconclusive; nt = no result given; [ ] = dose if it differs, or a comment. Unless noted, no rule for the calls is given here.

SMILES	RGS16-Gao	GSH fluor	RGS8-Gao	RGS7-Gao	RGS4-Gao reg	Avidin fluor	RGS4-Gao HTS	Avidin counter	RGS8-Gao confirm	RGS7-Gao single	RGS16-Gao conf	RGS4-Gao confirm	RGS19-Gao single
COC(=O)c1nc2n(n1)C(c1ccc(OC)c(OC)c1)C(C(=O)OC1CCCCC1)=C(C)N2 (configuration not stated)	-38*	54	88	88	82	2	82*	1	103	100	97	102	93
CC(C)CCNC1=NCCCCC1	101	12	100	104	104	11	nt	nt	nt	nt	nt	nt	nt
Cc1sc(N)c(C(=O)c2ccccc2)c1C	113	10	87	253*[activator]	126	248*	126*	1	90	97	88	94	77
CCOc1ccc(S(=O)(=O)N/N=C(\C)Cc2ccc(OC)cc2)cc1	99	13	99	?	100	9	nt	nt	nt	nt	nt	nt	nt
COc1ccc(OC)c2sc(NC(=O)C3=COCCO3)nc12	102	25	102	105	104	7	nt	nt	nt	nt	nt	nt	nt
CSCCC(NC(N)=O)C(=O)NCc1ccccc1Cl (configuration not stated)	-699*	10	95	80	74	9	74*	-3	100	99	98	98	91
CCOC(=O)CNC(=O)CSc1nnc(SCC(=O)NCC(=O)OCC)s1	123	10	99	115	103	15	nt	nt	nt	nt	nt	nt	nt
Cc1ccc(NC(=O)CSc2nnc(CN3CCOCC3)n2C)cc1C	101	21	102	95	93	6	nt	nt	nt	nt	nt	nt	nt
Cc1cc(N2CCN(c3nnnn3-c3ccccc3)CC2)n2ncnc2n1	554	31	140*[activator]	120	131	3	131*	0	95	85	95	90	111
COc1cc(NS(=O)(=O)c2ccc(N/C=C\C(=O)c3ccc(F)cc3)cc2)nc(OC)n1	100	5	102	103	100	16	nt	nt	nt	nt	nt	nt	nt
O=C1/C(=C/c2cccnc2)SC(=S)N1c1ccc(O)cc1	107	nt	101	?	101	5	nt	nt	nt	nt	nt	nt	nt
c1ccc(Nc2c3c(nc4ncnn24)CCC3)cc1	nt	46	nt	nt	nt	nt	nt	0	95	56*	76	72*	62
Cc1ccc2c(c1)cc(CN(Cc1ccco1)C(=O)COc1ccccc1)c1nnnn12	101	53	99	159*[activator]	126	102*	126*	1	100	98	98	96	101
CC1CCN(C(=O)c2ccc(NS(C)(=O)=O)cc2)CC1	nt	48	nt	nt	nt	nt	nt	1	101	104	101	102	88
COC(=O)[C@H](CCSC)NC(=O)Nc1ccc(S(N)(=O)=O)cc1	104	nt	102	?	101	8	nt	nt	nt	nt	nt	nt	nt
O=S(=O)(c1ccc(-c2ccon2)s1)N1CCN(CCN2CCOCC2)CC1	101	nt	101	?	103	8	nt	nt	nt	nt	nt	nt	nt
CC1=NCCN1CCNC(=O)Nc1ccc(F)cc1	109	nt	113	?	120	8	nt	nt	nt	nt	nt	nt	nt
CCN(N=O)[C@@H](Cc1ccccc1)CN(N=O)[C@@H](Cc1ccccc1)CN(C)N=O	21*	21	29*	17*	30*	1	nt	1	102	101	102	102	101

Compound activity: PubChem, NMMLSC
